Test systems include NCI-H23 lung; NCI-H226 lung; NCI-H322M lung; HOP-62 NSCLC; NCI-H460 lung; NCI-H522 lung; A549/ATCC NSCLC; 786-0 renal; COLO 205 colon; DU-145 prostate; K-562 leukemia; MALME-3M melanoma; MDA-MB-231 breast; RXF 393 renal; SF-268 CNS; SF-295 CNS; SF-539 CNS; UACC-257 melanoma; M14 melanoma.
Experiment in all cases: NCI-60 one-dose screen, 48 h (100 = growth as untreated, 0 = no growth, -100 = all killed)
Common to all, as to settings: 10 µM unless noted

Compounds without any hit were thinned out: in the full panel of roughly 83,000, 20% have a hit.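 Percent growth is the endpoint: 0 to 100 indicates growth inhibition (40 means 60% inhibition), 0 means no net growth, and negative values indicate cell death.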 Unmarked numbers belong to inactive results. Calls of active or inactive are those of the source. Rule for the calls: active = growth percent below 10; inactive = the rest.

Consider `N=C(N)c1ccc(NCCNc2ccc(C(=N)N)cc2)cc1`, for which the growth in the test on NCI-H23 lung is 85.9%; with NCI-H226 lung, 62.6%; with NCI-H322M lung it was 95.5%; with HOP-62 NSCLC, 121%; with NCI-H460 lung it was 50.3%; with NCI-H522 lung, 92.9%. Further, the growth with A549/ATCC NSCLC is 42.2%; in the test on 786-0 renal, 117%; with COLO 205 colon it was 142%; in the test on DU-145 prostate it was 106%; with K-562 leukemia it was 82.1%; in the test on MALME-3M melanoma it was 100%. Moreover, the growth was 87.3% in the test on MDA-MB-231 breast; 98.3% in the test with RXF 393 renal; 113% with SF-268 CNS; 66.3% in the test with SF-295 CNS; 84.7% with SF-539 CNS; 62.3% in the test on UACC-257 melanoma. Also, the growth with M14 melanoma is 125%.

Regarding `O=C(O)c1cc2cc(OCc3ccccc3)ccc2[nH]1`, the growth was 103% in the test with NCI-H23 lung; 107% in the test on NCI-H226 lung; 99% in the test with NCI-H322M lung; 93.8% in the test on HOP-62 NSCLC; 98.4% in the test with NCI-H460 lung; 90.3% with NCI-H522 lung. Moreover, the growth in the test with A549/ATCC NSCLC was 90.9%; in the test on 786-0 renal it was 115%; with COLO 205 colon, 93.7%; in the test on DU-145 prostate, 114%; with K-562 leukemia, 112%; in the test on MALME-3M melanoma, -20.3% (active). Also, the growth in the test with MDA-MB-231 breast is 99.1%; in the test with RXF 393 renal, 111%; with SF-268 CNS, 99.9%; in the test with SF-295 CNS, 108%; in the test on SF-539 CNS it was 87.5%; in the test with UACC-257 melanoma, 48%. Moreover, in the test with M14 melanoma, the growth was 106%.

Regarding `CC1(C)CC(=O)c2cc3c(N)c(C(=O)Nc4ccc(Cl)cc4)sc3nc2C1`, the growth with NCI-H23 lung was 105%; in the test with NCI-H226 lung, 108%; in the test on NCI-H322M lung, 114%; in the test on HOP-62 NSCLC, 108%; with NCI-H460 lung it was 109%; with NCI-H522 lung, 95.8%. The growth in the test with A549/ATCC NSCLC is 97.6%; with 786-0 renal, 98.7%; in the test on COLO 205 colon, 117%; in the test on DU-145 prostate it was 103%; in the test on K-562 leukemia, 107%; with MALME-3M melanoma, 119%. Moreover, the growth in the test on MDA-MB-231 breast was 115%; in the test with RXF 393 renal, 116%; in the test on SF-268 CNS, 125%; in the test on SF-295 CNS it was 100%; in the test on SF-539 CNS it was 114%; in the test with UACC-257 melanoma, 91.4%. Besides, the growth in the test with M14 melanoma is 107%.

For `CCCC(CCC)(C(N)=O)C(=O)O`, the growth with NCI-H23 lung is 105%; with NCI-H226 lung, 98.5%; with NCI-H322M lung it was 111%; in the test on HOP-62 NSCLC it was 98.6%; in the test on NCI-H460 lung, 115%; in the test on NCI-H522 lung, 97.2%. Besides, the growth in the test on A549/ATCC NSCLC is 97.8%; with 786-0 renal, 113%; in the test on COLO 205 colon it was 106%; with DU-145 prostate, 108%; in the test with K-562 leukemia it was 120%; with MALME-3M melanoma, 111%. Moreover, the growth in the test with MDA-MB-231 breast is 116%; with RXF 393 renal, 124%; in the test on SF-268 CNS it was 102%; in the test with SF-295 CNS, 107%; in the test on SF-539 CNS it was 120%; in the test with UACC-257 melanoma it was 102%. Moreover, the growth in the test with M14 melanoma was 108%.

For the compound `O=C(Nc1cccc(N=Cc2c(O)ccc3ccccc23)c1)c1ccccc1`, the growth with NCI-H23 lung was 95.8%; with NCI-H226 lung, 94.1%; in the test on NCI-H322M lung it was 95%; with HOP-62 NSCLC, 86.9%; in the test on NCI-H460 lung, 111%; with NCI-H522 lung, 76.8%. For the same compound, the growth in the test on A549/ATCC NSCLC was 94.7%; in the test on 786-0 renal, 93.4%; in the test with COLO 205 colon, 105%; with DU-145 prostate, 98.2%; in the test on K-562 leukemia it was 97.3%; in the test with MALME-3M melanoma, 102%. Besides, the growth in the test with MDA-MB-231 breast was 94.1%; with RXF 393 renal it was 90.4%; in the test on SF-268 CNS it was 89.1%; in the test with SF-295 CNS, 95.2%; in the test with SF-539 CNS it was 90.5%; in the test on UACC-257 melanoma it was 91.6%. The growth in the test on M14 melanoma is 91.1%.

For `COc1ccc2[nH]cc(C3(c4c[nH]c5ccc(OC)cc45)C(=O)Nc4ccc(Cl)cc43)c2c1`, the growth with NCI-H23 lung is 80.3%; in the test with NCI-H226 lung it was 108%; in the test on NCI-H322M lung, 85.5%; with HOP-62 NSCLC, 85.2%; in the test with NCI-H460 lung, 6.57% (active); with NCI-H522 lung, 65.7%. Moreover, the growth with A549/ATCC NSCLC is 63.6%; in the test with 786-0 renal, 74.1%; in the test with COLO 205 colon, 69.2%; in the test on DU-145 prostate, 66.9%; in the test on K-562 leukemia, 6.2% (active); in the test with MALME-3M melanoma, 78.9%. The growth in the test with MDA-MB-231 breast is 82.4%; in the test on RXF 393 renal it was 94.5%; in the test on SF-268 CNS, 40.8%; in the test on SF-295 CNS, 59.6%; in the test with SF-539 CNS it was 74.8%; in the test on UACC-257 melanoma, 86.5%. Also, the growth in the test on M14 melanoma was 73.8%.

Take `COc1cccc(/C(C)=N/NC(=O)CSc2nc3ccccc3c(=O)n2CCc2ccc(S(N)(=O)=O)cc2)c1`: the growth was 31.6% in the test with NCI-H23 lung; 89.1% with NCI-H226 lung; 58.2% with NCI-H322M lung; 35% with HOP-62 NSCLC; -53.2% (active) in the test on NCI-H460 lung; 42.2% with NCI-H522 lung. Further, the growth is 15.6% in the test with A549/ATCC NSCLC; -26.9% (active) in the test on 786-0 renal; 42.9% in the test on COLO 205 colon; 18.4% in the test with DU-145 prostate; 32% with K-562 leukemia; -15.2% (active) in the test on MALME-3M melanoma. The growth with MDA-MB-231 breast was -25.5% (active); in the test on RXF 393 renal, 57.9%; in the test with SF-268 CNS, 36.1%; in the test on SF-295 CNS, 44%; in the test on SF-539 CNS, -18.1% (active); in the test on UACC-257 melanoma, 45.2%. The growth in the test with M14 melanoma was 27.3%.

In the case of `CCCCCCCCCCCC1=NC(C)(C)CN1CC(C)O` (configuration not stated), the growth with NCI-H23 lung is 64.1%; in the test with NCI-H226 lung it was 92.8%; in the test on NCI-H322M lung, 92.2%; with HOP-62 NSCLC it was 60.2%; with NCI-H460 lung, 62.6%; with NCI-H522 lung, 57%. For the same compound, the growth in the test on A549/ATCC NSCLC was 85.4%; with 786-0 renal, 69.1%; in the test with COLO 205 colon, -97.5% (active); in the test with DU-145 prostate, 80.1%; in the test on K-562 leukemia, -44.6% (active); in the test with MALME-3M melanoma, 79%. In addition, the growth is 44% in the test with MDA-MB-231 breast; 28.9% in the test with RXF 393 renal; 60.1% in the test with SF-268 CNS; 93.3% in the test on SF-295 CNS; 63.8% in the test on SF-539 CNS; 59.5% with UACC-257 melanoma. For the same compound, in the test with M14 melanoma, the growth was -2.07% (active).

Values taken from PubChem BioAssay (NCI).
